# Experimental data: the supplement of paper PMC13172266
# Structures can show the parent of a compound that is named as a salt.
# Tested on: U2932 TK216-resistant clone 2
# Test: cell proliferation relative to vehicle (% of vehicle); higher = less growth inhibition
# Conditions: 50 nM; 72 h
# In short: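 A targeted inhibitor library of 348 compounds was tested on the ABC-DLBCL line U2932, both parental and two clones made resistant to an ETS-targeting agent by repeated exposure over almost a year. Cells were grown at 37°C and 5% CO2 in medium with 10% FBS, then treated at 500 nM or 50 nM for 72 h. MTT was added for 4 h, stopped with 25% SDS, and absorbance was read on a Cytation 3. Proliferation is reported as percent of proliferating cells relative to vehicle (DMSO).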
row,Compound,cell proliferation
1,CCCCCOC(=O)Nc1nc(=O)n([C@@H]2O[C@H](C)[C@@H](O)[C@H]2O)cc1F [Capecitabine],103
2,C[C@H](Nc1ncnc2nc[nH]c12)c1cc2cccc(Cl)c2c(=O)n1-c1ccccc1,103
3,Cc1cc(Nc2cc(N3CCN(C)CC3)nc(/C=C/c3ccccc3)n2)n[nH]1 [ENMD-2076 L-(+)-Tartaric acid],101
4,Cn1cc(CNCC2CCN(c3ncc(C(=O)NO)cn3)CC2)c2ccccc21,8.61
5,Cc1ccc(C(=O)N(CCCN)[C@@H](c2nc3cc(Cl)ccc3c(=O)n2Cc2ccccc2)C(C)C)cc1,13
6,NCC(=O)Nc1ccc(-n2nc(C(F)(F)F)cc2-c2ccc3c(ccc4ccccc43)c2)cc1,99.6
7,CC[C@@]1(O)C(=O)OCc2c1cc1n(c2=O)Cc2cc3c(CN(C)C)c(O)ccc3nc2-1 [Topotecan HCl],9.75
8,COc1ccc(S(=O)(=O)N(CCO)c2ccccc2CN(C)C/C=C/c2ccc(Cl)cc2)cc1 [KN-93 Phosphate],103
9,CC[C@@H]1C(=O)N(C)c2cnc(Nc3ccc(C(=O)NC4CCN(C)CC4)cc3OC)nc2N1C1CCCC1,13.1
10,CC(C)(C)c1nc(-c2cccc(NS(=O)(=O)c3c(F)cccc3F)c2F)c(-c2ccnc(N)n2)s1,111
11,CC(C)CCN1c2nc(Nc3cc(F)c(O)c(F)c3)ncc2N(C)C(=O)C1C (centres undefined),114
12,CN1C(=O)C(Cc2c[nH]c3ccccc23)NC1=S (centres undefined) [Necrostatin-1],103
13,CN(CCOc1ccc(CC2SC(=O)NC2=O)cc1)c1ccccn1 (centres undefined) [Rosiglitazone],100
14,CC(C)C[C@H](NC(=O)[C@H](CCc1ccccc1)NC(=O)CN1CCOCC1)C(=O)N[C@@H](Cc1ccccc1)C(=O)N[C@@H](CC(C)C)C(=O)[C@@]1(C)CO1 [Carfilzomib (PR-171)],-2.48
15,Cn1cc(-c2ccc3c(c2)CCN3C(=O)Cc2cccc(C(F)(F)F)c2)c2c(N)ncnc21,105
16,Cc1cc(C(C)Nc2ccccc2)c2nc(N3CCOCC3)cc(=O)n2c1 (centres undefined),103
17,Oc1nc(-c2ccc(C(F)(F)F)cc2)nc2c1CSCC2,90.3
18,Cn1cnc([N+](=O)[O-])c1Sc1ncnc2[nH]cnc12 [Azathioprine],100
19,Cn1cncc1[C@@](N)(c1ccc(Cl)cc1)c1ccc2c(c1)c(-c1cccc(Cl)c1)cc(=O)n2C [Tipifarnib],91.9
20,CO[C@@H](C(=O)N1Cc2[nH]nc(NC(=O)c3ccc(N4CCN(C)CC4)cc3)c2C1)c1ccccc1,97.2

row,Compound,cell proliferation
1,CC(C)(C)c1cc(NC(=O)Nc2ccc(-c3cn4c(n3)sc3cc(OCCN5CCOCC5)ccc34)cc2)no1 [Quizartinib (AC220)],95.7
2,O=C(NCCCNc1nc(Nc2cccc(NC(=O)N3CCCC3)c2)ncc1I)c1cccs1,98.5
3,N#C/C(=C(/N)Sc1ccc(N)cc1)c1ccccc1C(F)(F)F,102
4,Oc1ccc(-c2nc(-c3ccc(F)cc3)c(-c3ccncc3)[nH]2)cc1,109
5,COc1ccc(F)c(F)c1C(=O)c1cnc(NC2CCN(S(C)(=O)=O)CC2)nc1N,92
6,Cc1nc(-c2ccc(OCC(C)C)c(C#N)c2)sc1C(=O)O [Febuxostat],101
7,COc1cccc(-c2cc(F)ccc2C2Cc3nc(N)nc(C)c3C(=O)N2)n1 (centres undefined),6.3
8,CC(C)C(=O)Nc1ccc([N+](=O)[O-])c(C(F)(F)F)c1 [Flutamide],90.7
9,CN(C)CCOc1ccc(-c2nc(-c3ccncc3)c(-c3ccc4c(c3)CC/C4=N\O)[nH]2)cc1,93.3
10,Nc1nc(F)nc2c1ncn2[C@@H]1O[C@H](COP(=O)(O)O)[C@@H](O)[C@@H]1O [Fludarabine Phosphate],98.2
11,COc1ccc(C2=N[C@@H](c3ccc(Cl)cc3)[C@@H](c3ccc(Cl)cc3)N2C(=O)N2CCNC(=O)C2)c(OC(C)C)c1 [Nutlin-3a],110
12,CCS(=O)(=O)N1CC(CC#N)(n2cc(-c3ncnc4[nH]ccc34)cn2)C1,107
13,CCc1nc(-c2cccc(C)c2)c(-c2ccnc(NC(=O)c3ccccc3)c2)s1,103
14,CNCc1ccc(-c2[nH]c3cc(F)cc4c3c2CCNC4=O)cc1,101
15,CCCCOc1c(C(=O)c2c(F)cc(C)cc2F)c[nH]c2nncc1-2,78.8
16,CC[C@H](NC(=O)[C@H](C)NC)C(=O)N1C[C@@H](O)C[C@H]1Cc1c(-c2[nH]c3cc(F)ccc3c2C[C@@H]2C[C@H](O)CN2C(=O)[C@H](CC)NC(=O)[C@H](C)NC)[nH]c2cc(F)ccc12 [Birinapant],102
17,O=C(/C=C/c1ccc(CN(CCO)CCc2c[nH]c3ccccc23)cc1)NO [LAQ824 (Dacinostat)],41.2
18,COc1ccc(-n2c(SCCCN3C(=O)c4cccc5cccc(c45)C3=O)nnc2-c2ccncc2)cc1,106
19,CO[C@H]1C[C@@H]2CC[C@@H](C)[C@@](O)(O2)C(=O)C(=O)N2CCCC[C@H]2C(=O)O[C@H]([C@H](C)C[C@@H]2CC[C@@H](O)[C@H](OC)C2)CC(=O)[C@H](C)/C=C(\C)[C@@H](O)[C@@H](OC)C(=O)[C@H](C)C[C@H](C)/C=C/C=C/C=C/1C [Rapamycin (Sirolimus)],62.4
